Measured values reported in PubChem BioAssay (NCI).
The panel holds about 79,000 compounds, 15% with a hit somewhere; the sample as a whole holds those more often. Activity calls are given as the source filed them. Cut-off read from the data, not from the text of the source: active = growth inhibition above about 70%; inactive = the rest.

Assay: NCI Yeast Anticancer Drug Screen. Data for the wt2 strain (AID 169);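 note: 0% = growth of vehicle-treated yeast cultures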
Settings: S. cerevisiae wt2 strain growth inhibition, active compounds read high
Protocol: Growth inhibition of yeast strains with defined genetic alterations is measured as a screen for potential anti-cancer activity. Selected strains with alterations in DNA damage repair or cell cycle control were exposed to compounds and growth inhibition was measured relative to vehicle treated controls. The strain used in this assay is wt2

Measured: growth inhibition

NNC(=O)CCc1cc2ccccc2c2ccccc12
active: at 100.0 µM 100%
inactive: at 1.2 µM -8% | at 3.7 µM 1% | at 11.0 µM 18% | at 33.0 µM 53%

Nc1nc(N)c2nc(CNc3ccc(C(=O)NC(CCC(=O)O)C(=O)O)cc3F)cnc2n1 (stereo not given)
inactive: at 1.2 µM -19% | at 3.7 µM -11% | at 11.0 µM -21% | at 33.0 µM 2% | at 100.0 µM 48%

CCO/C(C)=C(/C#N)C(N)=S
inactive: at 1.2 µM -1% | at 3.7 µM -2% | at 11.0 µM 0% | at 33.0 µM 1% | at 100.0 µM 1%

Cc1ccc(Cl)cc1NC(=O)OCCN(C)C(=O)Nc1cc(Cl)ccc1C
inactive: at 1.2 µM -37% | at 3.7 µM -27% | at 11.0 µM -23% | at 33.0 µM -8% | at 100.0 µM 6%

O=C1NC(=O)c2ccc([N+](=O)[O-])c3cccc1c23
inactive: at 1.2 µM 21% | at 3.7 µM 12% | at 11.0 µM 29% | at 33.0 µM 43% | at 100.0 µM 62%

C[C@]12CC[C@H](O)CC1=CC[C@@H]1C2CC[C@]2(C)C(=O)NC(=O)CC12 (stereo not given in full)
active: at 11.0 µM 78% | at 33.0 µM 94% | at 100.0 µM 97%
inactive: at 1.2 µM -14% | at 3.7 µM 27%

CC(=O)Nc1ccc(/C=C/[N+](=O)[O-])cc1
inactive: at 1.2 µM -4% | at 3.7 µM -3% | at 11.0 µM -4% | at 33.0 µM 11%
active: at 100.0 µM 91%

CC(=O)OC1CCC2(C)C(=CC(C3C=C4CC(OC(C)=O)CCC4(C)C4=C3C3CC5OC6(CCC(C)CO6)C(C)C5C3(C)CC4)C3=C2CCC2(C)C3CC3OC4(CCC(C)CO4)C(C)C32)C1 (stereo not given)
inactive: at 1.2 µM -2% | at 3.7 µM -3% | at 11.0 µM -1% | at 33.0 µM 25%
active: at 100.0 µM 93%
